Laboratory results from PubChem BioAssay.
Several values for one entry are separate records, joined by “and”; a condition that tells them apart may be missing. Identical values can stand only once. Activity calls are given as the source filed them.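 The calls were made as follows, unless noted: active = thallium flux through the channel raised or lowered by more than 3 SD from vehicle-only wells, actives on both sides; inactive = the rest.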

Columns and labels:
[1] = liver-stage malaria parasite growth inhibition, primary screen, cell-based, HepG2, luciferase luminescence, HepG2 viability (AID 624349; in the data active = parasite load remaining mostly below about 12%, no sharp cut-off; inactive = mostly above about 10%;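 also: 100% = mean of DMSO negative control wells on the same plate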); conditions: P. berghei liver stage in HepG2, luciferase luminescence, concentration not given here; parasite load remaining: stronger effect = lower value; viability: measured here: HepG2 viability without parasites
[2] = Cy5 fluorescence interference with SSB-bound oligo, artefact control for HCV NS3 helicase inhibitor project, biochemical, NIH Clinical Collection, E. coli SSB (AID 743268; call rule not given here)
[3] = test system: Hepatitis C virus NS3 helicase; assay: HCV NS3 helicase inhibitors, primary screen, biochemical, fluorescence polarization, NIH Clinical Collection (AID 743270; call rule not given here); conditions: NS3 helicase binding to Cy5-dT15 DNA, stronger effect = higher value, concentration not given here
[4] = biological target: Single-stranded DNA-binding protein (Escherichia coli (strain K12)) (UniProt P0AGE0); assay: E. coli SSB displacement from DNA, counter-screen for HCV NS3 helicase inhibitor project, biochemical, fluorescence polarization, NIH Clinical Collection (AID 743271; in the data active = inhibition above about 28%); conditions: stronger effect = higher value, concentration not given here
[5] = fluorescence interference in NS3h assay format, artefact control for HCV NS3 helicase inhibitor project, biochemical, NIH Clinical Collection (AID 743272; call rule not given here;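 also: HCV NS3 helicase with a Cy5 labelled single stranded DNA probe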); conditions: fluorescence interference counterscreen, stronger effect = lower value
[6] = modulation of C. elegans fzo-1 (AID 1259413; call rule not given here;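 also: fzo-1 mutant C. elegans worms in liquid wells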); conditions: C. elegans fzo-1 modulator screen, mean read-out; stronger effect = higher value
[7] = sensitizers of A549 cells to miR-34 induction, primary screen, imaging, A549 dox-inducible miR-34, nuclei and caspase counts (AID 1347080;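 active = compounds whose cell count with miR-34 switched on is under 0.7 times the count with it off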); conditions: A549 miR-34 inducible, Hoechst nuclei count, 48 h
[8] = viability rescue of complex I mutant cybrids, primary screen, cell-based, galactose medium, ATP luminescence (AID 1645843;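 active = z-score of at least 1.8 in each of two replicates, scored against plate mean and spread of sample wells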;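 also: positive z means more ATP and so rescue of galactose-driven cybrid death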); conditions: complex I mutant cybrid cells, 72 h, stronger effect = higher value
[9] = test system: F380Y; assay: modulators of BK channel variants, profiling panel, selectivity assay, cell-based, U2OS BacMam, thallium flux, beta subunits (AID 1259406); conditions: at 30 µM;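 also: initial slope of Thallos dye fluorescence rise after thallium is added; log ratio against the mean of 0.3% DMSO vehicle wells on the same plate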
[10] = test system: F380Y/beta1; assay: as above; conditions: at 30 µM
[11] = test system: F380Y/beta2Delta; assay: as above; conditions: at 30 µM
[12] = test system: F380Y/beta4; assay: as above; conditions: at 30 µM
[13] = biological target: Calcium-activated potassium channel subunit alpha-1 (Homo sapiens) + Leucine-rich repeat-containing protein 26 (Homo sapiens) (UniProt Q12791+Q2I0M4); assay: as above; conditions: F380Y/Slo1WT/gamma1, at 30 µM
[14] = test system: R275C; assay: as above; conditions: at 30 µM
[15] = test system: R275C/beta1; assay: as above; conditions: at 30 µM
[16] = test system: R275C/beta2Delta; assay: as above; conditions: at 30 µM
[17] = test system: R275C/beta4; assay: as above; conditions: at 30 µM
[18] = test system: R275C/Slo1WT/beta2; assay: as above; conditions: at 30 µM
[19] = survival rescue of mitochondrial mutant cells in low glucose, primary screen, MELAS cybrids, Rieske KO mouse fibroblasts, CellTiter-Glo (AID 1508586;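 active = mean z-score across replicates of 1.96 or higher in either the MELAS or the Rieske mutant cell line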;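 also: z relative to plate mean and SD of compound and empty wells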)
[20] = stronger effect = lower value, cell number ratio, induced over uninduced
[21] = measured here: relative caspase fold change +Dox/-Dox
[22] = measured here: total cells with miR-34 induction, stronger effect = lower value
[23] = measured here: total cells without miR-34 induction
[24] = MELAS cybrid survival, CellTiter-Glo 48 h, stronger effect = higher value
[25] = Rieske KO mouse fibroblast survival, CellTiter-Glo 72 h

Chain of Calcium-activated potassium channel subunit alpha-1 (Homo sapiens) + Leucine-rich repeat-containing protein 26 (Homo sapiens) (Q2I0M4 whole entry, looked up, one chain of several): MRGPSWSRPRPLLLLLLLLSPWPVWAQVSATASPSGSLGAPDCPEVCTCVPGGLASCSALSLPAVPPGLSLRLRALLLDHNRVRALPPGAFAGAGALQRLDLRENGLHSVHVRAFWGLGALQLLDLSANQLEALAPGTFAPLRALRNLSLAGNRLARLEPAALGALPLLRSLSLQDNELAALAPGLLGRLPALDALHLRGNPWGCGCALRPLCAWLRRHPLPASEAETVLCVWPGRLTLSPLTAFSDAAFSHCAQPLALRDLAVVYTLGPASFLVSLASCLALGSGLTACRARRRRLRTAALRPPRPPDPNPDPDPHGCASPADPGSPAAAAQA

CC(=O)OCC(=O)C12OC3(CCCC3)OC1CC1C3CCC4=CC(=O)C=CC4(C)C3(F)C(O)CC12C (stereo unspecified)
1.12: fold change [7, 21]
inactive: parasite load remaining [1] 72.8% | fluorescence ratio [2] 1.06 | inhibition [3] -5% | inhibition [4] 0.29% | fluorescence ratio [5] 0.98 | mean signal [6] 242 | fold change [7, 20] 0.97 | z-score [8] -1.46 | log fold change Tl+ flux [10] -0.0293 | log fold change Tl+ flux [11] 0.0485 | log fold change Tl+ flux [12] -0.0119 | log fold change Tl+ flux [13] 0.0537 | log fold change Tl+ flux [14] -0.00403 | log fold change Tl+ flux [15] 0.0957 | log fold change Tl+ flux [16] 0.0763 | log fold change Tl+ flux [17] 0.0347 | log fold change Tl+ flux [18] 0.084
95.1%: viability [1]
active: log fold change Tl+ flux [9] 0.16
6100: cell count [7, 23]
5910: cell count [7, 22]

CC(C)(C)NC(=O)[C@@H]1C[C@@H]2CCCC[C@@H]2CN1C[C@@H](O)[C@H](Cc1ccccc1)NC(=O)[C@H](CC(N)=O)NC(=O)c1ccc2ccccc2n1
9260: cell count [7, 23]
8420: cell count [7, 22]
inactive: parasite load remaining [1] 82.5% and 52% | fluorescence ratio [2] 1.02 | inhibition [3] 2.77% | inhibition [4] 12.2% | fluorescence ratio [5] 1.01 | mean signal [6] 234 | fold change [7, 20] 0.908 | z-score [19, 24] -0.0678 | log fold change Tl+ flux [10] -0.0774 | log fold change Tl+ flux [12] -0.072 | log fold change Tl+ flux [13] -0.0094 | log fold change Tl+ flux [17] 0.0316 | log fold change Tl+ flux [18] -0.0147
active: log fold change Tl+ flux [9] -0.12 | log fold change Tl+ flux [11] -0.2 | log fold change Tl+ flux [14] -0.273 | log fold change Tl+ flux [15] 0.138 | log fold change Tl+ flux [16] -0.11
75.6% and 103%: viability [1]
-1.19: z-score [19, 25]
0.962: fold change [7, 21]

Nc1ccc2cn[nH]c2c1
64.9%: viability [1]
8130: cell count [7, 22]
inactive: parasite load remaining [1] 61.3% | fluorescence ratio [2] 0.99 | inhibition [3] -1.09% | inhibition [4] -0.39% | fluorescence ratio [5] 0.98 | mean signal [6] 290 | fold change [7, 20] 0.924 | z-score [8] 0.52 | log fold change Tl+ flux [9] -0.0182 | log fold change Tl+ flux [10] -0.022 | log fold change Tl+ flux [11] 0.0231 | log fold change Tl+ flux [12] -0.00919 | log fold change Tl+ flux [13] 0.0509 | log fold change Tl+ flux [14] -0.0141 | log fold change Tl+ flux [15] -0.000281 | log fold change Tl+ flux [16] 0.0572 | log fold change Tl+ flux [17] -0.0327 | log fold change Tl+ flux [18] 0.0188
8800: cell count [7, 23]
1.71: fold change [7, 21]

O=C1c2c(O)cc(O)cc2O[C@H](c2ccc(O)c(O)c2)[C@H]1O
91%: viability [1]
inactive: parasite load remaining [1] 112% | fluorescence ratio [2] 0.99 | inhibition [3] 1.19% | inhibition [4] -1.64% | fluorescence ratio [5] 0.99 | mean signal [6] 241 | log fold change Tl+ flux [9] 0.0483 | log fold change Tl+ flux [10] -0.0233 | log fold change Tl+ flux [11] 0.00163 | log fold change Tl+ flux [12] 0.00589 | log fold change Tl+ flux [13] 0.0266 | log fold change Tl+ flux [14] -0.0716 | log fold change Tl+ flux [15] -0.00477 | log fold change Tl+ flux [16] 0.0423 | log fold change Tl+ flux [17] 0.0387 | log fold change Tl+ flux [18] -0.0121

CCC(CO)NCCNC(CC)CO (stereo unspecified)
1.98 and 0.647: fold change [7, 21]
-0.177: z-score [19, 25]
10400 and 7770: cell count [7, 22]
129%: viability [1]
10600 and 8610: cell count [7, 23]
inactive: parasite load remaining [1] 78.1% | fluorescence ratio [2] 1.1 | inhibition [3] -5.91% | inhibition [4] -2% | fluorescence ratio [5] 1.03 | mean signal [6] 252 | fold change [7, 20] 0.98 and 0.902 | z-score [19, 24] -0.216 | z-score [8] 0.45 | log fold change Tl+ flux [9] -0.0102 | log fold change Tl+ flux [10] -0.0572 | log fold change Tl+ flux [11] 0.024 | log fold change Tl+ flux [12] -0.00313 | log fold change Tl+ flux [13] -0.00134 | log fold change Tl+ flux [14] 0.00482 | log fold change Tl+ flux [15] -0.0497 | log fold change Tl+ flux [16] 0.000295 | log fold change Tl+ flux [17] -0.0366 | log fold change Tl+ flux [18] 0.0123

O=C(O)COCCN1CCN([C@H](c2ccccc2)c2ccc(Cl)cc2)CC1
active: log fold change Tl+ flux [15] 0.122
73.9%: viability [1]
inactive: parasite load remaining [1] 91.6% | mean signal [6] 261 | log fold change Tl+ flux [9] 0.0476 | log fold change Tl+ flux [10] 0.0381 | log fold change Tl+ flux [11] 0.0598 | log fold change Tl+ flux [12] -0.027 | log fold change Tl+ flux [13] 0.0629 | log fold change Tl+ flux [14] -0.011 | log fold change Tl+ flux [16] 0.083 | log fold change Tl+ flux [17] 0.0472 | log fold change Tl+ flux [18] 0.0404

CC(C(O)c1ccc(O)cc1)N1CCC(Cc2ccccc2)CC1 (stereo unspecified)
active: log fold change Tl+ flux [13] -0.0962 | log fold change Tl+ flux [14] -0.193 | log fold change Tl+ flux [16] -0.218
-0.18 and -0.279 and 1.18: z-score [19, 25]
inactive: fluorescence ratio [2] 1.03 | inhibition [3] -6.73% | inhibition [4] -4.72% | fluorescence ratio [5] 0.98 | mean signal [6] 233 | z-score [19, 24] -0.121 and -0.969 and -0.489 | z-score [8] -1.16 and -1.04 and -0.25 | log fold change Tl+ flux [9] 0.0449 | log fold change Tl+ flux [10] -0.0111 | log fold change Tl+ flux [11] 0.00326 | log fold change Tl+ flux [12] 0.0228 | log fold change Tl+ flux [15] -0.0365 | log fold change Tl+ flux [17] -0.0303 | log fold change Tl+ flux [18] 0.00646

Nc1nc(Cl)nc2c1ncn2[C@@H]1O[C@H](CO)[C@@H](O)[C@H]1O
40.5%: viability [1]
inactive: parasite load remaining [1] 214% | fluorescence ratio [2] 1 | inhibition [3] 5.15% | inhibition [4] 7.6% | fluorescence ratio [5] 1 | mean signal [6] 269 | log fold change Tl+ flux [9] -0.00984 | log fold change Tl+ flux [10] -0.0372 | log fold change Tl+ flux [11] -0.0171 | log fold change Tl+ flux [12] -0.000976 | log fold change Tl+ flux [13] -0.026 | log fold change Tl+ flux [14] 0.0386 | log fold change Tl+ flux [15] -0.0185 | log fold change Tl+ flux [16] -0.0141 | log fold change Tl+ flux [17] 0.0509 | log fold change Tl+ flux [18] -0.00662
